# MARV entry inh = Marburg virus entry inhibition. 300,000 compounds, 1.8% hits. Potency, µM (series often up to 37.8 µM), for the others: top-dose activity change, negative = inhibition, hits mostly inhibitors. Marburg virus pseudotyped entry inhibition, cell reporter; calls by dose curve; tested in HEK293 cells; also: potency is read from the fitted curve at half-maximal effect
# FMDV inh = antivirals against foot and mouth disease virus | FMDV antiviral cell-based qHTS | Potency, µM (series often up to 57.9 µM), without a hit: at the highest dose activity change, negative = inhibition, usual class: inhibitors | 410,000 compounds, 1.2% hits | AID 1159524; calls by dose curve; tested in HEK293T cells; also: read-out not given here; potency is read from the fitted curve at half-maximal effect; nearly all actives have a fitted effect of over 45% in size
# HCMV antiviral = blocks human cytomegalovirus replication. 410,000 compounds, 4.5% hits. activity change, negative = inhibition, % at 57.5 µM. HFF cells, HCMV-luciferase reporter, 72 h; stronger effect = lower value; in the data active = activity change below about -60%; inconclusive = no clear call, values can overlap the other calls; inactive = above about -39%
#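 Human foreskin fibroblasts infected with luciferase-reporter HCMV at MOI 1 PFU/cell, compounds at two doses. Luciferase measured 72 h post infection; normalized to buffer-only basal and Salinomycin (10uM) controls.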
# Vaccinia Venus = inhibitors of vaccinia virus (Venus reporter) | Vaccinia virus Venus reporter expression, fluorescence | Potency, µM (series often up to 36.5 µM), inactives show top-dose activity change, negative = inhibition, most hits filed as inhibitors | 330,000 compounds, 0.46% hits | AID 720580; calls by dose curve; tested in A549 cells; also: potency is read from the fitted curve at half-maximal effect; nearly all actives have a fitted effect of over 30% in size
# Lassa entry inh = blocks Lassa virus binding to or entry into cells. Lassa virus pseudotype entry inhibition, cell reporter. Potency, µM (doses to about 37.9 µM), inactives show top-dose activity change, negative = inhibition, most hits filed as inhibitors. 300,000 compounds, 1.2% hits; calls by dose curve; tested in HEK293 cells; also: potency is read from the fitted curve at half-maximal effect; nearly all actives have a fitted effect of over 50% in size
# VACV mCherry inh = vaccinia inhibition (mCherry reporter). Vaccinia virus mCherry reporter infection, fluorescence. Potency, µM (titrated, usually from 36.5 µM), without a hit: at the highest dose activity change, negative = inhibition, most hits filed as inhibitors. 310,000 compounds, 0.63% hits. AID 720579; calls by dose curve; tested in A549 cells; also: potency is read from the fitted curve at half-maximal effect; nearly all actives have a fitted effect of over 35% in size
# The depositor's hits bear a star; i = inactive; ? = inconclusive; nt = no result shown; [ ] = another dose, or the depositor's remark. A selection: hits, their analogues and other compounds. The true share with any hit is near 6.5%. % is scaled to controls: 0 for no effect and ±100 for the full control effect.
SMILES,MARV entry inh,FMDV inh,HCMV antiviral,Vaccinia Venus,Lassa entry inh,VACV mCherry inh
CCOc1ccc(N(C)S(=O)(=O)c2ccc3c(c2)C(C)(C)C(=O)N3C)cc1,nt,?,1,3%,-23%[46.1 µM],-10%
CCc1nc(CN2CCOc3ccc(C(O)C4CCCCC4)cc3C2)c(C)[nH]1 (configuration not stated),nt,-10%,nt,-24%,nt,-25%
O=C(Cc1ccc(F)cc1)NO,nt,nt,nt,-12%,nt,i
C[C@H]1CC[C@]2(NC1)O[C@H]1C[C@H]3[C@@H]4CC[C@H]5C[C@@H](O)CC[C@]5(C)[C@H]4CC[C@]3(C)[C@H]1[C@@H]2C,nt,-9%,nt,-8%,nt,-17%
C=CCNc1nc(Cl)nc(Nc2cc(Cl)ccc2OC)n1,13µM*,-12%,-28,-4%,3%,-14%
COc1cccc(CNS(=O)(=O)c2ccc3c(c2)CCN3C(=O)C2CCC2)c1,9%[46.1 µM],4%,-7,-7%,?,-10%
COCCn1c(C)cc(O)c(C(c2ccccc2)N2CCC(C)CC2)c1=O (configuration not stated),nt,-10%,8,-16%,0%[46.1 µM],-3%
Cc1cc(C(=O)NC2CCCc3c2cnn3-c2ccc(C)c(C)c2)n(C)n1 (configuration not stated),nt,?,-99*,nt,nt,nt
Cc1cc(/C=C2\SC(=O)N(C)C2=O)c(C)n1-c1ccc(O)cc1,nt,?,-69*,nt,nt,nt
CCOC(=O)[C@]12CCC=C1N(Cc1ccc3c(c1)OCO3)C(=O)[C@H](CC(=O)NCc1cccc(C(F)(F)F)c1)C2,nt,-19%,13,-22%,nt,?
Cc1ccc(C(C(=O)NCC2CCCO2)N(C(=O)c2snc(C(N)=O)c2N)c2ccc3c(c2)OCCO3)cc1 (configuration not stated),?,-2%,-5,-10%,6.3µM*,-4%
CN(Cc1cccc(-c2ccncc2)c1)C(=O)Oc1ccccc1Cl,nt,20µM*,nt,-12%,nt,i
COCCNc1c(-c2cc3ccc(C)c(C)c3[nH]c2=O)nc2ccccn12,?,16%,137,-13%,5µM*,?
C#C[C@]1(O)CCC2C3C(=O)C=C4C(Cl)=CCC[C@]4(C)C3CC[C@@]21C (some centres not stated),-6%[46.1 µM],-22%,-80*,?,0%[46.1 µM],?
CCSc1nnc(C(C)NS(=O)(=O)c2cccc(Cl)c2C)n1C (configuration not stated),nt,0%,nt,0%,nt,-1%
Cc1ccc(NC(=O)Cc2ccc(Cl)c(Cl)c2)cc1S(=O)(=O)N(C)C,?,22µM*,-61*,-25%,13µM*,-20%
O/N=C/c1cn(-c2ccccc2)nc1-c1cccnc1,0.79µM*,-14%,-14,-14%,4%,i
CCc1cc[n+](C2=C([O-])c3ccccc3C(=O)/C2=N\S(=O)(=O)c2cccs2)cc1,7.1µM*,?,?,?,18µM*,?
Clc1nnc(N2CCCCC2)c2ccccc12,4%[46.1 µM],-26%,-91*,-14%,2%[46.1 µM],i
O=[N+]([O-])c1ccc(/C=C/c2cc(Cl)nc3ccccc23)cc1,nt,nt,nt,-17%,nt,-24%
NNC(=O)c1[nH]c2ccc(Br)cc2c1-c1ccccc1,?,-24%,-96*,?,?,?
COc1cc(C)c(CN2CCc3nnc(C(C)NC(=O)c4cc(F)ccc4F)n3CC2)cc1C (configuration not stated),nt,-16%,nt,-18%,nt,-19%
COc1ccc(CCNC(=O)CCCCCN2C(=O)c3ccccc3C2=O)cc1,26%,1%,-1,-17%,21%,-1%
CCNc1nc(N2CCCN(C)CC2)nc2cc(OC)c(OC)cc12,nt,nt,nt,-28%,nt,?
O=C(NCc1cccnc1)C1CCN(S(=O)(=O)c2cc([N+](=O)[O-])ccc2Cl)CC1,-29%,?,-29,?,1%,14µM*
SMILES,MARV entry inh,FMDV inh,HCMV antiviral,Vaccinia Venus,Lassa entry inh,VACV mCherry inh
CCC(=O)N1CCc2cc(S(=O)(=O)NC(C(=O)Nc3cc(OC)cc(OC)c3)C(C)C)ccc21 (configuration not stated),-8%[46.1 µM],-23%,-12,0%,-10%[46.1 µM],-11%
Cc1nc(N2CCN(C(=O)c3ccco3)CC2)c2c3c(sc2n1)CCC3,10µM*,?,-65*,?,?,nt
COCCN1C(=O)C2=C(C1=O)C1N(C)c3ccccc3[C@@]13C[C@@H](CO)N(S(=O)(=O)c1ccc(OC)cc1)C3=N2 (some centres not stated),-3%[14.2 µM],nt,nt,nt,nt,nt
Cc1cc(N2CCCCC2)nc2ccc(NC(=O)c3ccc(Br)o3)cc12,?,40µM*,-9,-28%,?,?
CC1(C)CC(=O)C=C(C#CC2CC2)C1,nt,nt,3,nt,nt,nt
N#CCSc1nc(-c2ccccc2)cs1,2%,23%,-63*,?,15%,nt
CCCC[C@]12Cc3cc(C#N)ccc3[C@H](O1)c1c(c3ccccc3oc1=O)O2,-8%[14.2 µM],nt,nt,nt,nt,nt
COc1ccc(S(=O)(=O)N(Cc2nc(-c3ccc(C)cc3)no2)C2CCCCC2)cc1,3%[46.1 µM],0%,?,-13%,-23%[46.1 µM],-20%
Cc1ccc(C(=O)Sc2cccccc2=O)cc1,?,0%,-99*,1.8µM*,?,1µM*
COc1ccc(O)c(O)c1/C=C1\[C@@H](C)CCC2C(C)(C)CCC[C@]12C (some centres not stated),nt,nt,3,nt,nt,nt
NC1=C(Cl)C(=O)c2ccc(S(N)(=O)=O)cc2C1=O,2µM*,2.5µM*,-101*,0.5µM*,?,?
CCOc1ccc(-n2c(C)c(C(C)=O)c3cc(O)ccc32)cc1,nt,-7%,-62*,nt,nt,nt
COc1ccc(Cl)cc1NC(=O)COC(=O)C1=NNC(=O)CC1,8%,-10%,-67*,-17%,?,i
COc1ccc(S(=O)(=O)N2CCOC2CNC(=O)C(=O)NCCc2c[nH]c3ccccc23)cc1C (configuration not stated),?,?,27,?,?,?
CC(C)[C@@H]1C(=O)N(S(C)(=O)=O)[C@H]2CCN(C(=O)/C=C\CN3CCCCC3)[C@@H]12,nt,-7%,nt,nt,nt,nt
Cc1csc(N/N=C/c2ccccn2)n1,?,?,-103*,?,?,?
CC[C@H]1C(=O)OC[C@@H]1Cc1cncn1C,-6%,nt,nt,nt,nt,nt
O=C(c1ccc(F)cc1)c1ccc(N2CCCCC2)cc1,nt,45%,25,nt,nt,nt
Cc1ccc(Cn2c(C(CO)Nc3nc(-c4ccc(F)cc4)cs3)nc3ccccc32)cc1 (configuration not stated),nt,-1%,-60*,?,nt,-21%
CCCCC1CCC(C(=O)N(CC(C)C)c2c(N)n(CCCC)c(=O)[nH]c2=O)CC1 (configuration not stated),-6%,-27%,-18,-6%,17%[46.1 µM],-12%
c1ccc(C(NCc2cccnc2)(c2ccccc2)c2ccccc2)cc1,0%,?,nt,nt,8.2µM*,nt
CCN(CC)CCOC(=O)c1c(C)oc2ccc(OC)cc12,?,nt,-66*,9%,5%,5%
Cc1cccc(N(C)C(=O)CCS(=O)(=O)c2cc3c(cc2Cl)NC(=O)CO3)c1,nt,-16%,-23,-11%,nt,-2%
Nc1ccccc1SCc1ccccc1Cl,?,36%,-66*,-12%,-4%,-20%

# Bioassay records (PubChem)
